Marburg entry inh: inhibitors of Marburg virus binding or cell entry; Marburg virus pseudotyped entry inhibition, cell reporter; AID 540276; 300,000 compounds, 1.8% hits; Potency, µM (series often up to 37.8 µM), for the others: top-dose activity change, negative = inhibition, hits mostly inhibitors; calls by dose curve; tested in HEK293 cells
Vaccinia mCherry: inhibitors of vaccinia virus infection (mCherry reporter signal); Vaccinia virus mCherry reporter infection, fluorescence; Potency, µM (series often up to 36.5 µM), inactives show at the highest dose activity change, negative = inhibition, hits mostly inhibitors; 310,000 compounds, 0.63% hits; calls by dose curve; tested in A549 cells; note: nearly all actives have a fitted effect of over 35% in size
Vaccinia Venus: inhibitors of vaccinia virus (Venus reporter); Vaccinia virus Venus reporter expression, fluorescence; Potency, µM (doses to about 36.5 µM), for inactives: top-dose activity change, negative = inhibition, actives largely listed as inhibitors; 330,000 compounds, 0.46% hits; calls by dose curve; tested in A549 cells; note: nearly all actives have a fitted effect of over 30% in size
FMDV antiviral: antivirals against foot and mouth disease virus | FMDV antiviral cell-based qHTS | AID 1159524 | 410,000 compounds, 1.2% hits | Potency, µM (titrated, usually from 57.9 µM), for inactives: at the highest dose activity change, negative = inhibition, hits mostly inhibitors; calls by dose curve; tested in HEK293T cells; note: read-out not given here; nearly all actives have a fitted effect of over 45% in size
Lassa entry inh: Lassa virus entry inhibition; Lassa virus pseudotype entry inhibition, cell reporter; Potency, µM (titrated, usually from 37.9 µM), without a hit: at the highest dose activity change, negative = inhibition, hits mostly inhibitors; 300,000 compounds, 1.2% hits; calls by dose curve; tested in HEK293 cells; note: nearly all actives have a fitted effect of over 50% in size
* = called active by the depositor; i = inactive; ? = inconclusive; . = no result given; ! = not active in a repeat; [ ] = remark or other dose. A selection: hits, their analogues and other compounds. The true share with any hit is near 3.2%. % is set by controls: 0 for no effect and ±100 for the full control effect; potency is the fitted concentration of half-maximal effect.

SMILES	Marburg entry inh	Vaccinia mCherry	Vaccinia Venus	FMDV antiviral	Lassa entry inh
CCOC(=O)c1sc(NC(=O)c2ccc(CC)s2)nc1C	?	.	.	50.8%	?
O=C(CSC1=Nc2ccccc2C2=NC(CCC(=O)NC3CCCCC3)C(=O)N12)Nc1cccc(Cl)c1 (stereo not given)	11.1%[46.1 µM]	-6.3%	-3.9%	-15.5%	7.5%[46.1 µM]
CCc1ccc(C(=O)Nc2nc(C)cs2)s1	?	-17.7%	-18.5%	?	1.26µM*
COc1ccc(S(=O)(=O)N2CCc3ccccc32)cc1C(=O)NCCc1ccccn1	?	-7.0%	-12.5%	12.9%	-29.0%
CCOC(=O)c1c(C)oc2nc(C)nc(N(C)Cc3ccccc3)c12	.	-16.7%	-19.6%	?	-24.0%[46.1 µM]
Cc1ccc(NC(=O)c2nnn(CC(=O)Nc3ccccc3)c2N)cc1C	11.2µM*	-11.8%	-21.0%	-1.4%	-16.6%
O=C(NCc1cccnc1)c1cc(Sc2ccc(F)cc2F)nc2ccccc12	11.2µM*	-19.2%	-24.4%	?	?
Cc1ccc(C(C)C)c(OCC(O)CN2CCc3ccccc3C2)c1 (stereo not given)	?	10µM*	?	?	?
Cc1ccccc1C(NC(=O)C1CCN(Cc2ccc(Oc3ccccc3)cc2)CC1)c1ccsc1 (stereo not given)	.	-11.9%	-15.9%	0.0%	.
Cc1cc(/C=C2\SC(=S)N(C)C2=O)c(C)n1-c1ccc(O)cc1	.	?	-17.8%	0.891µM*	.
COC(=O)C1=C(C(=O)OC)[C@@H]2Nc3ccccc3[C@@]23C[C@@H](C(=O)OC)N(C(=O)Nc2ccccc2F)C3=N1	-9.2%[14.2 µM]	.	.	.	.
CC(C)(C)c1ccc(S(=O)(=O)N2CCN(CCC#N)CC2)cc1	.	-9.4%	3.9%	-18.1%	.
O=C(O)[C@@H]1CC(=O)n2c(nc3ccccc32)S1	0.8%	.	.	.	.
Cc1ccc(N(C)S(=O)(=O)c2cccc(C(=O)OCC(=O)N(C)Cc3ccccc3)c2)cc1	.	i	-16.3%	28.2µM*	.
COC(=O)[C@H]1O[C@@H](c2c(OC)c(OC)c(C)c(OC)c2OC)[C@H](C)[C@@H](O)[C@@H]1C	6.2%[14.2 µM]	.	.	.	.
CCCN1CCN(CCCNC(=O)c2ccc3c(c2)sc2nc(-c4ccc(OC)cc4)cn23)CC1	.	4.47µM*	?	13.0%	25.6%[46.1 µM]
CCCCCn1c(NC(=O)c2ccco2)c(C(=O)OCC)c2nc3ccccc3nc21	4.47µM*	-26.9%	-28.8%	?	?
COc1cc(C2NC(=S)NC(C)=C2C(=O)c2ccccc2)ccc1O (stereo not given)	?	-1.3%	-3.8%	-21.9%	0.2%
O=C(N/N=C/C=C/c1ccccc1)c1cc2c(ccc3ccccc32)o1	4.47µM*	.	-6.5%	?	7.94µM*
Cc1ccc(S(=O)(=O)CCSc2nc(C)cc(C)c2C#N)cc1	?	10µM*	10µM*	.	?
C=CCNC(=O)c1ccc2nc(Cc3ccc(OC)cc3)oc2c1	?	-17.8%	-23.8%	31.2%	5.62µM*
Cc1ccc2c(/C=C/c3ccc(N(C)C)cc3)ccnc2c1	.	13.6%	25.3%	.	.
O=C(c1cc(-c2ccc(Br)cc2)n[nH]1)N1CCN(S(=O)(=O)c2ccc(Br)s2)CC1	.	-26.3%	-21.3%	?	?
OC(c1ccc2c(c1)CN(Cc1cccn1-c1ncccn1)CCO2)C1CCCCC1 (stereo not given)	.	-14.6%	-14.9%	-19.0%	.
COc1ccc2cc([C@@H](C)C(=O)O)ccc2c1	.	-13.1%	-15.0%	2.24µM*	.
SMILES	Marburg entry inh	Vaccinia mCherry	Vaccinia Venus	FMDV antiviral	Lassa entry inh
Cc1ccc(NC(=O)C2=C(c3ccccc3)S(=O)(=O)CCS2(=O)=O)cc1	?	?	?	25.1µM*	?
COc1cccc(C(=O)Nc2cc(NC(=O)c3ccco3)ccc2OC)c1	-21.5%	.	.	10.8%	1.0%
CC(=O)NC1=C(Nc2ccc(N(C)C)cc2)C(=O)c2ccccc2C1=O	?	?	-7.7%	-12.2%	1.58µM*
Cc1[nH]c2ccccc2c1/C=N/Nc1nc(Nc2ccc(F)cc2)nc(N2CCOCC2)n1	?	-20.3%	-18.1%	-17.1%	7.6%
Cc1cc(C)c(NC(=O)CNC(=O)COC(=O)CN2C(=O)NC3(CCCC3)C2=O)c(C)c1	3.2%[46.1 µM]	-11.7%	-19.3%	-12.6%	13.3%
C[C@@H]1C=CC(=O)O[C@@H]1c1ccc(Cl)cc1	.	?	3.55µM*	28.2µM*	.
COc1cc(/C=N/NC(=O)c2ccoc2C)ccc1O	?	-17.3%	0.0%	60.5%	16.7%
O=C(c1ccc(COc2ccccc2Cl)o1)N1CCN(Cc2ccc3c(c2)OCO3)CC1	?	i	-16.0%	35.5µM*!	?
CN(c1ccccc1)S(=O)(=O)c1cccc(NC(=O)c2cc(=O)c3ccccc3o2)c1	12.6µM*	-11.9%	-3.6%	31.6µM*	?
Cc1cc(C(=O)NCCC2=CCCCC2)c(C)o1	14.6µM*	.	.	1.0%	?
COCCCNC(=O)N1CCN(c2nnc(C)c3c(C)n(-c4ccc(Cl)cc4)nc23)CC1	.	8.91µM*	?	-22.4%	14.9%[46.1 µM]
COc1ccc(CNC(=O)C2CCCN(Cc3nc(-c4cccc(C)c4)oc3C)C2)cc1 (stereo not given)	?	.	.	25.1µM*	?
C=CCc1cccc(/C=N/NC(=O)C(C)Nc2cccc(C)c2)c1O (stereo not given)	?	?	-17.1%	-13.4%	11.2µM*
COc1ccc(OC)c(-c2cc(Cl)c3c(c2)CC(CNC(=O)/C=C/c2ccccn2)O3)c1 (stereo not given)	.	-2.0%	-8.3%	11.5%	.
CN(c1ccccc1)S(=O)(=O)c1cccc(NC(=O)CCNC(=O)c2ccc([N+](=O)[O-])cc2)c1	3.7%	-10.3%	-16.5%	39.8µM*	?
COc1c(-c2coc3cc4c(cc3c2=O)CC(O)C(C)(C)O4)ccc2c1C=CC(C)(C)O2 (stereo not given)	.	11.2µM*	11.2µM*	2.24µM*	.
O=C(OCCN1C(=O)c2cccc3c(N4CCOCC4)ccc(c23)C1=O)c1ccc(Cl)cc1Cl	?	?	-20.7%	15.8µM*	?
COc1cc(/C=C/C(=O)OCC(=O)c2ccc(OC(F)F)cc2)ccc1O	-37.8%	-18.6%	-7.5%	31.6µM*	?
Cc1nc2ccc(NS(=O)(=O)c3ccc(Br)cc3)cc2s1	.	.	.	-4.8%	.
CCn1c(SCC(=O)NC2CCCC2)nnc1-c1cccnc1	-4.8%[46.1 µM]	-14.5%	1.9%	-8.0%	4.1%[46.1 µM]
CCN=C1NN=C(c2cc(C)n(CCc3ccccc3)c2C)CS1	?	-5.8%	-2.5%	-7.0%	?
Cc1cc(S(=O)(=O)c2ccc([N+](=O)[O-])cn2)ccc1Br	10µM*	-3.3%	-20.5%	8.91µM*	?
CC1(C)Cc2c(sc3[nH]c(=S)n(Cc4ccccc4)c(=O)c23)CO1	?	-3.2%	-14.4%	.	6.51µM*
CN(C)S(=O)(=O)c1cccc(N=c2scc(-c3ccc4c(c3)NC(=O)CO4)n2CC2CCCO2)c1 (stereo not given)	?	.	-20.4%	28.2µM*	?
N#CC1=C(N)N2C(=C(C#N)C13CCN(Cc1ccccc1)CC3)Nc1ccccc12	-21.4%	.	.	-2.3%	4.5%

Compound activity from PubChem BioAssay.
